14 compounds from PubChem BioAssay can be followed below.

SMILES strings stand for the structures. Active and inactive are the calls of the source.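 The calls were made as follows, unless noted: active = NADPH fluorescence slope more negative than the mean of all samples by about 3 SD, 99.7% confidence; inactive = the rest.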

Test [1] can be described thus: inhibitors of TNFa-induced NFkB p65 translocation, primary screen, imaging, HUVEC, MLSMR starter and 10KST1 sets (AID 438;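 active = inhibition above 20% together with a positive visual image hit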;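 also: compound added about 3h40 before a 20 min TNFalpha stimulation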;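 as to inhibition: signal is the nuclear over cytoplasmic p65 intensity ratio per well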). As to conditions: HUVEC TNFa-induced p65 nuclear translocation; cell count: measured here: nuclei count (cytotoxicity indicator), at 2.08 µM; inhibition: at 2 µM, stronger effect = higher value, 0% TNFa-plus-vehicle, 100% no-TNFa wells.
A short description of test [2]: inhibitors of mutant huntingtin aggregation, primary screen, imaging, exon1htt(103Q)mCFP cells, high-content imaging (AID 483;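 active = visual image review flags a hit and inhibition of aggregation exceeds 20%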;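 also: compound exposure lasted 3 days before fixation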;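 as to nuclei count: percent of the per-plate median nuclei count of sample wells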). As to conditions: exon1htt(103Q)mCFP cell line, aggregate imaging, at 2 µM; inhibition of aggregation: stronger effect = higher value; nuclei count: measured here: cell count, toxicity.
A short description of test [3]: inhibitors of E-selectin induction by TNFa, primary screen, imaging, HUVEC, immunofluorescence, MLSMR starter and 10KST1 sets (AID 487;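 active = visually confirmed hit in the image check and inhibition above 20%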;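 as to inhibition: signal is fraction of cell area covered by stained E-selectin grains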;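 as to nuclei count: 100% = median nuclei count of all wells on the same plate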). To be noted: HUVEC TNFalpha-induced E-selectin immunofluorescence imaging, at 2 µM; inhibition: stronger effect = higher value; nuclei count: measured here: cell number, toxicity.
The target of test [4] is Voltage-gated potassium channel subunit beta-2 (Rattus norvegicus) (UniProt P62483). Put plainly: KvBeta enzyme negative modulators, primary screen, biochemical, NADPH fluorescence (AID 622;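 active = fluorescence slope higher than the sample average by over 3 SD, cut at about -0.22 in these data, passing the limit was not always enough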;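 also: slope of raw intensity against log time taken from 70 to 1610 s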). As to conditions: recombinant KvBeta, 4-cyanobenzaldehyde reduction, at 10 µM, stronger effect = higher value.
Voltage-gated potassium channel subunit beta-2 (Rattus norvegicus), sequence (P62483 whole entry, looked up): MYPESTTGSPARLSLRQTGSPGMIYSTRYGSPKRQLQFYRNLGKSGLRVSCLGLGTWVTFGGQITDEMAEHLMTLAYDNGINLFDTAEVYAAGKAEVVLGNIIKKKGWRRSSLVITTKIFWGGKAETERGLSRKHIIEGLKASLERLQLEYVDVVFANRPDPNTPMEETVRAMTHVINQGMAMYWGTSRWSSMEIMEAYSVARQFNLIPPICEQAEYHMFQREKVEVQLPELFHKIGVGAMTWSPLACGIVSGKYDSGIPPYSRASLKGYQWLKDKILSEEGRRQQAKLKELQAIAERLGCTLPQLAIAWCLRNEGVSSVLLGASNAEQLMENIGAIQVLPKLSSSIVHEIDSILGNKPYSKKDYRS
Test [5] shares this target. Briefly: KvBeta positive modulators, primary screen, biochemical, NADPH fluorescence (AID 623).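 Also: fluorescence intensity change per second fitted from 20 to 320 s.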 As to conditions: Recombinant KvBeta, NADPH fluorescence decrease slope, 10 min; at 10 µM; stronger effect = lower value.
Test [6] deals with Alpha-2C adrenergic receptor (Homo sapiens) (UniProt P18825). Briefly: modulators of alpha2C/GIRK thallium flux, primary screen, cell-based, HEK293 alpha2C/GIRK1/2 (AID 624;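 active = fluorescence slope after compound addition differing from the mean of all screened samples at 99.7% confidence, in either direction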;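 also: slope of fluorescence ratio to pre-addition baseline per second over 15 to 24 s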). To be noted: thallium flux BTC fluorescence, at 10 µM, actives lie on both sides.
Alpha-2C adrenergic receptor (Homo sapiens), sequence (P18825 whole entry, looked up): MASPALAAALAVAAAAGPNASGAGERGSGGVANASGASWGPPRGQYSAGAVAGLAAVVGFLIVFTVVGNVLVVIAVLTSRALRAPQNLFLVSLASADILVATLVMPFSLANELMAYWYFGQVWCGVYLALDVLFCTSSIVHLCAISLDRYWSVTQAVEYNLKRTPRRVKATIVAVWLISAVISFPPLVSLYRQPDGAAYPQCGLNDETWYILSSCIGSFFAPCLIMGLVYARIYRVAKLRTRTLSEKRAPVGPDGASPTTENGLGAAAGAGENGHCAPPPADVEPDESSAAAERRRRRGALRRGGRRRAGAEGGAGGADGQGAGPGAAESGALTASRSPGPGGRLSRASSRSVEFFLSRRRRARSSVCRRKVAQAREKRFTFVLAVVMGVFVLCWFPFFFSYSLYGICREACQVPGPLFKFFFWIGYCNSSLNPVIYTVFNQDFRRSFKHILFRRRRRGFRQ
Test [7] is described as follows: inhibitors of Sendai virus-induced IRF3 signaling, primary screen, TLR/RLR signaling modifier project, cell-based, Sendai virus stimulus, luciferase, 10K MLSCN set (AID 602276;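 active = inhibition at or above 50% at 10 µM; inactive = inhibition below 50%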;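 also: firefly luciferase from ISG56 promoter only with Renilla not read in this screen; 0% = Sendai virus plus DMSO and 100% = medium plus DMSO without virus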). To be noted: HEK293 RL24 IRF3 luciferase reporter, at 10 µM, stronger effect = higher value. A general note: In a reporter assay the amount or activity of a reporter protein is the signal.
A short description of test [8]: inhibitors of poly I:C-induced TLR3 signaling, primary screen, cell-based, poly I:C stimulus, luciferase, 10K MLSCN set (AID 602277;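 active = inhibition of the reporter signal at or above 50%; inactive = inhibition below 50%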). As to conditions: HEK293-TLR3 RL24 IRF3 luciferase reporter, at 10 µM, stronger effect = higher value.

Consider `Cc1cccc(N2C(=O)CC(Sc3nc(C)c4c(n3)CCCC4)C2=O)c1` (centres undefined), for which the cell count in test [1] was 603. In addition, the inhibition (in general, the change of the read-out against control, counted positive when it falls) in test [1] was 3.4% (inactive); in test [3] it was 2% (inactive); in test [7] it was -11.6% (inactive); in test [8], -8.43% (inactive). Besides, in test [2], the inhibition of aggregation is -4.5% (inactive). For the same compound, the nuclei count came out at 105% in test [2] and 104% in test [3]. In addition, the fluorescence slope in test [4] is -0.592 (inactive). Further, in test [5], the NADPH fluorescence slope was -2.5e-05 (inactive). For the same compound, the slope in test [6] is 0.00308 (inactive).
With `O=C(c1ccc2c(c1)c(=O)oc1ccccc12)N1CCCCC1`, the cell count in test [1] came out at 206. The inhibition is 0.3% (inactive) in test [1], 19.4% (inactive) in test [3], -50.7% (inactive) in test [7] and -130% (inactive) in test [8]. Besides, the inhibition of aggregation in test [2] was 15.8% (inactive). Further, the nuclei count amounted to 87.8% in test [2] and 90.7% in test [3]. Further, the fluorescence slope in test [4] was -0.363 (inactive). For the same compound, the NADPH fluorescence slope in test [5] is 1.9e-05 (inactive). In addition, in test [6], the slope was 0.00354 (inactive).
With `N#Cc1nc(-c2ccco2)oc1N1CCN(c2cccc(Cl)c2)CC1`, the cell count in test [1] was found to be 744. In addition, the inhibition in test [1] is -7.5% (inactive); in test [3], -75.1% (inactive); in test [7], 8.62% (inactive); in test [8] it was -3.74% (inactive). The inhibition of aggregation in test [2] is 20.8% (inactive). Further, the nuclei count in test [2] stood at 123%; in test [3], 109%. Further, the fluorescence slope in test [4] was -0.334 (inactive). In addition, the NADPH fluorescence slope in test [5] was 2.4e-05 (inactive). The slope in test [6] was 0.00657 (inactive).
Consider `O=C(OCC(=O)c1ccc[nH]1)c1ccc(S(=O)(=O)N2CCCCC2)cc1`, for which the cell count in test [1] was 314. Besides, the inhibition in test [1] was 22.9% (inactive); in test [3] it was -31.1% (inactive); in test [7], 2.97% (inactive); in test [8], 29.4% (inactive). Also, the inhibition of aggregation in test [2] was 1.5% (inactive). For the same compound, the values for the nuclei count in test [2] and in test [3] were 96.8% and 98%, respectively. Moreover, the fluorescence slope in test [4] was -0.444 (inactive). Besides, the NADPH fluorescence slope in test [5] was -4.5e-05 (inactive). The slope in test [6] was 0.00419 (inactive).
Regarding `CCOC(=O)CSc1nnc(-c2ccccc2OC)o1`, in test [1], the cell count came out at 574. For the same compound, the inhibition was -3.6% (inactive) in test [1], -74.1% (inactive) in test [3], -10.7% (inactive) in test [7] and 99.6% (active) in test [8]. For the same compound, the inhibition of aggregation in test [2] was -42.2% (inactive). Moreover, the results for the nuclei count in test [2] and in test [3] were 112% and 105%, respectively. In addition, in test [4], the fluorescence slope is -0.523 (inactive). The NADPH fluorescence slope in test [5] was -0.000143 (inactive). Moreover, in test [6], the slope is 0.00552 (inactive).
For `COc1ccc(C(=O)Nc2ccc(S(=O)(=O)Nc3onc(C)c3C)cc2)cc1`, the cell count in test [1] stood at 501. The inhibition in test [1] was 3.7% (inactive); in test [3], 16.1% (inactive); in test [7], 4.94% (inactive); in test [8], 2% (inactive). The inhibition of aggregation in test [2] is -4.3% (inactive). For the same compound, the results for the nuclei count in test [2] and in test [3] were 110% and 111%, respectively. The fluorescence slope in test [4] is -0.354 (inactive). Further, the NADPH fluorescence slope in test [5] is -5.4e-05 (inactive). Further, the slope in test [6] is 0.00607 (inactive).
Consider `CCCOc1ccccc1NC(=O)c1c(-c2ccccc2)noc1C`, for which, in test [1], the cell count was found to be 800. Besides, the inhibition in test [1] is 4.6% (inactive); in test [3], -43.4% (inactive); in test [7], 10.6% (inactive); in test [8], 25.8% (inactive). Also, the inhibition of aggregation in test [2] was 8.8% (inactive). Also, the nuclei count in test [2] stood at 111%; in test [3] it was 112%. Moreover, the fluorescence slope in test [4] is -0.584 (inactive). In test [5], the NADPH fluorescence slope is -1.4e-05 (inactive). Also, the slope in test [6] is 0.00575 (inactive).
In the case of `CCOc1ccc(N(CC)C(=O)COc2cc(=O)n(C)c3ccccc23)cc1`, the cell count in test [1] was 622. In addition, the inhibition was 16.5% (inactive) in test [1], -47.3% (inactive) in test [3], 12.4% (inactive) in test [7] and 29.8% (inactive) in test [8]. Besides, the inhibition of aggregation in test [2] is -19.7% (inactive). Further, the results for the nuclei count in test [2] and in test [3] were 101% and 118%, respectively. Besides, the fluorescence slope in test [4] is -0.516 (inactive). Further, the NADPH fluorescence slope in test [5] is 7.5e-06 (inactive). In test [6], the slope was 0.0065 (inactive).
With `Cc1cc(=O)[nH]c(=S)n1-c1ccccc1`, the cell count in test [1] was 656. Moreover, the inhibition was 7.7% (inactive) in test [1], 23.3% (inactive) in test [3], 15.3% (inactive) in test [7] and 23.5% (inactive) in test [8]. Also, in test [2], the inhibition of aggregation was 5.6% (inactive). Moreover, the nuclei count in test [2] and in test [3] was 103% throughout. Besides, the fluorescence slope in test [4] is -0.564 (inactive). In addition, the NADPH fluorescence slope in test [5] was -3e-05 (inactive). Moreover, the slope in test [6] is 0.00585 (inactive).
On to `Cn1c(C(=O)N2CCN(C(=O)c3ccco3)CC2)cc2c(=O)n3ccccc3nc21`, for which the cell count in test [1] was determined as 323. The inhibition in test [1] was -3.3% (inactive); in test [3] it was -116% (inactive); in test [7], 10.9% (inactive); in test [8], 18% (inactive). Further, in test [2], the inhibition of aggregation was -13.8% (inactive). Further, the nuclei count was determined as 111% in test [2] and 118% in test [3]. Also, in test [4], the fluorescence slope was -0.00798 (active). Besides, the NADPH fluorescence slope in test [5] was 7.5e-06 (inactive). For the same compound, the slope in test [6] was 0.00582 (inactive).
As for `CC(CCC(=O)Nc1nncs1)C(=O)O` (centres undefined), the cell count in test [1] came to 527. The inhibition in test [1] was -0.8% (inactive); in test [3], -52.1% (inactive); in test [7], 9.72% (inactive); in test [8], 20.3% (inactive). Moreover, in test [2], the inhibition of aggregation was 1.4% (inactive). Further, the nuclei count is 97% in test [2] and 123% in test [3]. Also, the fluorescence slope in test [4] was -0.535 (inactive). Further, the NADPH fluorescence slope in test [5] was -5.2e-05 (inactive). Also, in test [6], the slope is 0.00611 (inactive).
For the compound `COc1cc(C2N3CC4(C)CN2CC(C)(C3)C4)ccc1O` (centres undefined), in test [1], the cell count came to 309. In addition, the inhibition in test [1] is -4.3% (inactive); in test [3] it was -33.6% (inactive); in test [7] it was 0.715% (inactive); in test [8], 25.8% (inactive). Further, the inhibition of aggregation in test [2] is 15.8% (inactive). Also, the nuclei count turned out to be 74.7% in test [2] and 100% in test [3]. The fluorescence slope in test [4] was -0.345 (inactive). Besides, the NADPH fluorescence slope in test [5] was -5.2e-07 (inactive). Further, in test [6], the slope was 0.0063 (inactive).
Regarding `CC(C)Cn1c(-c2ccc(F)cc2)n[nH]c1=S`, the cell count in test [1] was 390. In addition, the inhibition in test [1] is 2.6% (inactive); in test [3], -69.3% (inactive); in test [7] it was 9.62% (inactive); in test [8], 12.7% (inactive). Also, the inhibition of aggregation in test [2] was -11.3% (inactive). Further, the nuclei count turned out to be 106% in test [2] and 118% in test [3]. Moreover, the fluorescence slope in test [4] was -0.395 (inactive). Besides, the NADPH fluorescence slope in test [5] is -3.7e-05 (inactive). In test [6], the slope is 0.0039 (inactive).
Consider `COC(=O)[C@H](C)NC(=O)Nc1cccc(C(F)(F)F)c1`, for which the cell count in test [1] was found to be 483. Besides, the inhibition in test [1] is -2.7% (inactive); in test [3], -98.7% (inactive); in test [7], -11.9% (inactive); in test [8], -5.94% (inactive). Also, the inhibition of aggregation in test [2] is 29.8% (inactive). Also, the nuclei count in test [2] turned out to be 85.5%; in test [3], 109%. In addition, in test [4], the fluorescence slope is -0.537 (inactive). For the same compound, in test [5], the NADPH fluorescence slope was 2.9e-05 (inactive). Moreover, the slope in test [6] is 0.00446 (inactive).
